FUS yeast rescue = qHTS for Suppressors of FUS Proteinopathy: Primary screen using FUS-linked yeast assay; S. cerevisiae FUS-expressing, growth rescue, OD600, 24 h; Potency, µM (series often up to 76.6 µM), actives largely listed as activators; 390,000 compounds, 0.24% hits; note: nearly all actives have a fitted effect of over 55% in size
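Restored growth of FUS-toxic S. cerevisiae, read as 600 nm absorbance after 24 h at 30C in galactose medium (starting OD 0.005). Controls CP55940 and DMSO.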
Abeta yeast res = qHTS for compounds that reverse cellular toxicity of Amyloid beta (A-beta) peptide in yeast: Primary Screen. yeast expressing A-beta42, growth rescue, OD600, 48 h; response scale: 0% DMSO, 100% iron-clioquinol control. Potency, µM (series often up to 46.1 µM), most hits filed as activators. 410,000 compounds, 0.063% hits; note: nearly all actives have a fitted effect of over 55% in size
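Yeast growth medium received pinned compounds, then yeast cells expressing toxic A-beta were added; plates incubated at 30 C for 48 hr. Growth read as absorbance at 600 nm, normalized to DMSO and equimolar FeCl3 plus clioquinol controls.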
aSyn yeast inh = qHTS of alpha-syn Inhibitors | Yeast expressing alpha-synuclein, growth rescue, BacTiter-Glo, 24 h | Potency, µM (series often up to 46.1 µM), usual class: activators | 370,000 compounds, 0.14% hits; note: nearly all actives have a fitted effect of over 65% in size
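Rescue of yeast growth: cells expressing toxic alpha-synuclein, induced in galactose at OD600 0.02, incubated with compound 24 h at 30 C. ATP luminescence quantified growth; inhibitors of toxicity appear as activators.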
TDP43 rescue = qHTS of TDP-43 Inhibitors | Potency, µM (doses to about 46.1 µM), hits mostly activators | TDP-43 expressing yeast growth rescue, BacTiter-Glo, 24 h | 410,000 compounds, 1.8% hits; note: nearly all actives have a fitted effect of over 50% in size
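Cell-based yeast growth screen: TDP-43 expression induced in galactose, inoculum OD600=0.02 after raffinose pregrowth to mid-log. Read-out BacTiter-Glo luminescence at 24 hr, 30 deg C; inhibition of toxicity seen as signal increase.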
Numbers stand for hits; - = inactive; ? = inconclusive; . = no result given. An excerpt weighted towards active compounds, which were near 2.1% of everything screened. Calls come from the whole dose curve; as a rule, active = well fitted curve in the direction sought with a large enough effect; inconclusive = small, poorly fitted or top-dose-only effect, or another doubt; inactive = no such curve, though single readings can be large; an effect the other way counts as inactive or inconclusive.

SMILES | FUS yeast rescue | Abeta yeast res | aSyn yeast inh | TDP43 rescue
CC12CCC(=O)C=C1CCC1C2CCC2(C)C(O)CCC12 (configuration not stated) | - | - | - | -
CCC(C)NC(=O)c1c(N)n(CCCOC)c2nc3ccccc3nc12 (configuration not stated) | - | - | - | 25µM
CC(C)(C)OC(=O)NCc1ccc(CNC(=O)c2[nH]cnc2C(=O)Nc2ccccc2F)cc1 | - | - | - | ?
Cc1ccccc1C(=O)Nc1ccc2nc(SCC(=O)N(C)c3ccccc3)sc2c1 | ? | - | . | 35µM
CC(C)(C)C(=O)c1cn(Cc2ccccc2)c2ccccc12 | - | - | - | 13µM
S=C1Nc2ccccc2Sc2ccccc21 | - | - | - | ?
C[C@]12CC[C@H](O)C[C@@H]1CC[C@@H]1[C@@H]2CC[C@]2(C)C(=O)CC[C@@H]12 | - | - | ? | 14.1µM
O=c1[nH]c(=O)n(CCC2=CCCCC2)c(O)c1C=NCCCn1ccnc1 | 12.6µM | - | - | -
Cc1ccc(F)cc1NC(=O)c1ccc(Cn2nc(N3CCN(c4ccccc4)CC3)ccc2=O)o1 | ? | - | . | 25.1µM
C[C@]12CCC3[C@@H](CC[C@@H]4C[C@H](O)CC[C@]34C)[C@@H]1CCC2=O (some centres not stated) | - | - | - | ?
c1ccc2c(c1)CSc1ccccc1N2 | - | - | - | 20µM
O=C(CN1CCOCC1)c1cccc([N+](=O)[O-])c1 | . | . | - | .
C[C@@H]1CN([C@H](C)CO)C(=O)CCCn2nncc2CO[C@@H]1CN(C)C(=O)Nc1ccc(N2CCCCC2)cc1 | - | - | - | -
Nc1ccc(Cl)cc1C(=O)c1ccccc1Cl | - | - | ? | 20µM
O=C1c2ccccc2S(=O)(=O)c2cc(C(=O)N3CCN(c4c(Cl)cncc4Cl)CC3)ccc21 | 20µM | - | - | 13µM
O=c1[nH]c2ccccc2n1C1CCN(C(c2ccccc2OC(F)(F)F)c2nnnn2Cc2ccccc2)CC1 (configuration not stated) | 20µM | - | - | -
CCCCCCCCC(c1nc2cc(C)c(C)cc2[nH]1)n1c(=O)c(-c2ccccc2Br)nc2ccccc21 (configuration not stated) | - | - | ? | -
